Screens as filed in PubChem BioAssay.
The list is not random: actives were taken first. Their share in the collection is about 4.6%.
tim23-1 inh = inhibits growth of tim23-1 mutant yeast | S. cerevisiae tim23-1 growth, BacTiter-Glo luminescence, 24 h | inhibition, % at 20 µM | 330,000 tested, 1.3% active | AID 463212;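 active = growth inhibition of the mutant yeast at or above 50%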;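 note: temperature-sensitive mutant grown at 25 °C; plate controls were DMSO-treated mutant yeast for no effect and medium wells lacking yeast for full effect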
NALP3 yeast inh = inhibitors of NALP3 inflammasome in yeast; AID 2825; 330,000 tested, 0.39% active; inhibition, % at 10 µM; Yeast reconstituted NLRP3/ASC/caspase-1, beta-gal luminescence, 24 h;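 active = inhibition of 50% or more; inactive = inhibition below 50%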;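 note: plate controls were induced DMSO wells for no effect and uninduced yeast grown without galactose for full effect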
tim10-1 inh = tim10-1 yeast growth inhibition | AID 463190 | inhibition, % at 20 µM | S. cerevisiae tim10-1 ts strain growth, BacTiter-Glo, 24 h | 330,000 tested, 2.2% active;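 active = inhibition of at least 40%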;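 note: mutant grown at 25 °C; 0% = DMSO wells with yeast and 100% = wells holding no yeast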
TIM10 inh = growth inhibitors of TIM10 yeast strain | S. cerevisiae TIM10 strain growth, BacTiter-Glo luminescence, 24 h | inhibition, % at 10 µM | 330,000 tested, 1.4% active | AID 463195;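 active = inhibition of 40% or more at the single tested concentration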;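 note: wild-type TIM10 isogenic control strain grown at permissive 25 °C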
SKKanGAS inh = blocks kanamycin growth of S. pyogenes SKKanGAS strain; BacTiter-Glo, 6 h; inhibition, % at 7.5 µM; 300,000 tested, 1.3% active; AID 1662;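 active = mean replicate score, as percent of positive control median, at least 50; inconclusive = mean below 50 but one replicate at or above 50; inactive = mean and every replicate below 50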;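 note: strain carries kanamycin resistance gene driven by streptokinase promoter and grows in 40 µg/ml kanamycin; loss of luminescence reflects streptokinase promoter inhibition or plain growth inhibition; 0% = median of DMSO wells and 100% = positive control at its reference dose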
tim10 confirm = TIM10 yeast growth inhibition, confirmed; inhibition, % at 10 µM; 4,600 tested, 63% active; shares compounds with TIM10 inh; S. cerevisiae tim10 strain growth, BacTiter-Glo luminescence, 24 h; AID 463215;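 active = inhibition of yeast growth at or above a set limit in either of two replicates at 10 µM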;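 note: this counterscreen used the strain with wild-type TIM10; 0% = yeast with DMSO and 100% = medium wells lacking yeast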
* hit, by the source's call; ? = inconclusive; · = no result given.

SMILES	tim23-1 inh	NALP3 yeast inh	tim10-1 inh	TIM10 inh	SKKanGAS inh	tim10 confirm
O=C(Nc1ccccc1)Nc1cccc(Cl)c1Cl	40.5	24.6	19.8	44.7*	5.1	18.1
Brc1ccc2[nH]c3c(N4CCc5ccccc5C4)ncnc3c2c1	42.4	12.6	37.4	42.7*	85.9*	13.8
O=C1c2ccccc2C(=O)N1c1cccc(-c2nc3ccccc3o2)c1	-1.2	9.0	3.8	17.6	1.9	·
Cc1ccc(NC(=S)N/N=C/c2ccc([N+](=O)[O-])s2)cc1	-11.0	15.9	18.0	46.4*	43.0	-17.6
COc1ccc2cc3cc(C(=O)NCCCN4CCc5ccccc5C4)sc3nc2c1	12.7	-2.5	7.9	62.8*	4.7	54.3*
COCCn1c(SC(C)C(=O)NCC2CCCO2)nc2sc3c(c2c1=O)CCC3 (centres undefined)	11.9	16.7	-1.5	-1.1	3.3	·
O=C(CSc1ccc2ccccc2n1)N/N=C/c1ccccc1O	29.9	22.4	18.6	40.8*	95.0*	10.4
COc1cccc(/C=N/NC(=O)CSc2ccccc2C)c1O	38.6	-4.1	8.0	42.6*	?	53.4*
CN(C)c1ccc(/C=C(\C#N)C(=O)NCc2ccco2)cc1	10.9	0.4	3.7	15.0	1.8	·
Cc1ccccc1NC(=S)N(Cc1cccs1)C1CCCC1	34.8	-1.9	34.7	14.9	3.6	·
O=Cc1cc(N=Nc2ccccc2Cl)ccc1O	28.9	47.1	11.6	62.0*	77.9*	76.0*
Cc1ccc(N2C(=O)CC(N3CCN(C)CC3)C2=O)cc1 (centres undefined)	14.4	6.4	8.6	1.3	-0.6	·
C=CCn1c(=O)/c(=C/c2ccc(F)cc2)s/c1=C(\C#N)c1nnc2n1CCCCC2	49.4	8.2	33.1	44.0*	13.9	40.4*
O=C(Cc1ccc(S(=O)(=O)N2CCOCC2)s1)NCCc1ccc(F)cc1	6.5	12.7	15.3	2.7	5.0	·
COc1cccc(/C=N/NC(N)=S)c1OCc1cccc(Cl)c1	19.8	27.6	36.1	45.6*	-1.8	47.8*
CCOc1ccc(NC(=O)c2nn(C)c(C(=O)Nc3ccc(OCC)cc3)c2[N+](=O)[O-])cc1	-1.9	19.4	-15.1	93.5*	42.1	-24.1
COc1cccc2cc(/C(=N/O)c3ccccc3)oc12	49.9	21.4	36.1	54.5*	-15.9	41.8*
Oc1cccc2c(NC(=S)Nc3ccc(SC(F)F)cc3)cccc12	47.5	41.1	38.2	52.1*	10.2	41.7*
COc1ccc(/C=N/NC(=S)N[C@H]2CC3CCC2C3)cc1 (some centres undefined)	29.0	19.3	29.2	46.7*	39.2	36.2*
N=c1oc2ccccc2cc1C(=O)Nc1cccc(F)c1	46.5	4.1	-16.2	40.5*	5.2	19.1
Cn1c(/C(C#N)=C/c2cccc(O)c2)nc2ccccc21	42.2	10.8	39.2	42.7*	-4.5	35.9*
O=C(CCN=C1NS(=O)(=O)c2ccccc21)OCc1nnc(-c2ccc([N+](=O)[O-])cc2)o1	-4.2	-1.9	-4.8	-6.7	·	·
Cc1[nH]nc(N)c1N=Nc1ccc(Br)cc1	-263.8	19.4	14.2	29.5	16.0	·
O=C(Nc1ccc(S(=O)(=O)N2CCCCCC2)cc1)c1ccc(Br)o1	40.2	16.1	39.6	55.7*	9.5	49.6*
Cc1cc(C)nc(N2CCC(C(=O)N3CCN(c4cc(Cl)ccc4C)CC3)CC2)n1	33.0	13.1	29.2	46.8*	14.3	24.8
SMILES	tim23-1 inh	NALP3 yeast inh	tim10-1 inh	TIM10 inh	SKKanGAS inh	tim10 confirm
Cc1cc(C(=O)COC(=O)CC2Sc3ccccc3NC2=O)c(C)n1-c1ccccc1 (centres undefined)	25.7	3.8	36.2	57.4*	4.3	32.0*
COc1ccccc1NC(=S)N/N=C/c1ccc(O)cc1	46.8	36.6	36.9	53.1*	-0.4	-28.2
Cc1nccn1-c1ccc(C=O)cc1	-11.1	0.5	3.2	4.2	2.1	·
Cc1[nH]c2c(C)cccc2c1CCNC(=O)c1ccc2c(c1[N+](=O)[O-])C(=O)c1ccccc1C2=O	39.3	36.0	26.7	39.6	45.4	·
CCOC(=O)/C(C#N)=C/c1cc2ccccc2nc1N1CCOCC1	30.7	-1.6	32.9	22.3	3.8	·
COc1cccc2sc(NNC(=O)COc3ccccc3)nc12	-5.0	3.3	-12.6	-3.7	-4.7	·
CC(C)(C)n1nnnc1C(c1cccc(C#N)c1)N1CCCc2ccccc21 (centres undefined)	37.1	-3.2	36.0	43.0*	-1.2	25.4
Cn1c(N2CCN(S(=O)(=O)c3ccc(F)cc3)CC2)nc2ccccc21	-2.1	3.2	-2.0	-13.0	-3.0	·
COc1cc(/C=C/C(=O)c2ccc(F)cc2)cc(OC)c1OC	48.4	-14.6	39.3	41.9*	-4.0	42.0*
CC(NC(=O)c1ccco1)c1nc(-c2ccccc2)no1 (centres undefined)	2.7	21.1	2.2	0.4	-1.1	·
O=C(Nc1nc2ccccc2n1CCN1CCOCC1)c1ccc(Cn2cc([N+](=O)[O-])cn2)o1	-10.1	7.5	-15.8	-0.1	26.8	·
CCc1ccc(/C=N/NC(=O)c2cc(-c3ccccc3OC)nc3ccccc23)s1	37.8	9.3	24.6	30.5	30.5	·
C#CCOCCOCCOCCNc1nc(N2CCN(C(=O)[C@H](CCCCN)n3cc([C@@H](N)CO)nn3)CC2)nc(N2CCN(C(=O)[C@H](Cc3cc4ccccc4[nH]3)n3cc([C@@H](N)CC(C)C)nn3)CC2)n1	-5.8	11.1	-19.3	94.2*	3.3	0.8
COc1cc(OC)cc(C(=O)NCc2nc(-c3ccccc3)no2)c1	4.5	23.5	-1.6	90.8*	-3.2	-23.2
O=[N+]([O-])c1ccc(/C=N/Nc2nc(N3CCOCC3)nc(N3CCOCC3)n2)cc1	-0.8	2.0	6.7	-5.4	-1.4	·
CC1(C)C(=S)N(Cc2ccccc2)c2ccccc21	15.2	9.5	3.5	-14.1	39.7	·
CCCCNC(=O)Nc1nc2ccc(CC)cc2s1	27.9	18.1	35.3	40.0	0.4	29.9
O=C(N/N=C/c1ccncc1)c1cc2c(ccc3ccccc32)o1	7.2	18.5	-16.9	47.4*	6.0	33.5*
O=C1NCCOC(=O)[C@H](Cc2ccc(F)cc2)C/C=C\C[C@H]1CC(=O)N(CCO)Cc1ccccc1	-8.7	7.9	-5.6	47.1*	·	-5.2
O=C(N/N=C/c1ccc(O)cc1O)c1ccncc1	1.1	-8.1	-8.8	13.8	-1.8	·
Cc1ccc(C(=O)NCCNS(=O)(=O)c2ccccc2[N+](=O)[O-])cc1	15.3	16.7	8.3	9.6	5.1	·
CC(C)(C)n1nnnc1C(c1cccs1)N(Cc1ccc(Cl)cc1)CC1CCCO1 (centres undefined)	40.5	3.3	35.2	41.1*	18.3	-19.0
CC(=O)OCC(=O)[C@H]1CC[C@H]2[C@@H]3CCC4=CC(=O)CC[C@]4(C)[C@H]3CC[C@]12C	38.9	49.6	12.8	-5.8	-7.9	·
CC(=O)C1=C(C)N(Cc2ccccc2)C(=O)N[C@H]1c1cccc(C(F)(F)F)c1	17.4	3.5	8.3	-1.0	8.9	·
CCN(CC)CCNC(=O)c1cc2cc3ccc(OC)cc3nc2o1	-4.8	5.9	0.0	22.8	0.2	·
